Shown are actives, neighbours in structure and some others; about 19% of the full set was active somewhere.
HT1080 IDH1KD tx: qHTS for induction of synthetic lethality in tumor cells producing 2HG: qHTS for the HT-1080-IDH1KD cell line. HT-1080 IDH1 knockdown viability, ATP luminescence, 48 h. Potency, µM (top dose mostly 46.1 µM), without a hit: at the highest dose activity, negative = toxicity, usual class: cytotoxic. hit rate 2% among 360,000. AID 686971, 2013;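 note: potency is the fitted concentration of half-maximal effect; 0% = DMSO wells and -100% = cell-free medium wells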
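% activity derives from luminescence (CellTiter-Glo), normalised to DMSO and no-cell wells. HT-1080-IDH1KD cells, 750/well, had 48 h compound exposure at 37 °C.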
TDP1 cell noCPT: qHTS for Inhibitors of human tyrosyl-DNA phosphodiesterase 1 (TDP1): qHTS in cells in absence of CPT | DT40 Tdp1-/- hTDP1 cells, no CPT, ATP luminescence, 48 h | Potency, µM (series often up to 46.2 µM), for inactives: top-dose activity change, negative = growth inhibition, actives largely listed as inhibitors | hit rate 15% among 420,000 | AID 686978, 2013; note: potency is the fitted concentration of half-maximal effect; nearly all actives have a fitted effect of over 55% in size
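Chicken DT40 Tdp1-/- cells stably complemented with human TDP1 were seeded at 400 cells/well with DMSO in place of 20 nM camptothecin. After compound pinning, cells grew at least 48 hr at 37 °C; viability read by CellTiter-Glo luminescence.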
IL-1B inflam inh: qHTS for Inhibitors of Inflammasome Signaling: IL-1-beta AlphaLISA Primary Screen | activity change, % at 57.5 µM | hit rate 4.7% among 360,000 | THP-1 LPS/ATP IL-1B secretion, AlphaLISA, 16 h; active compounds read low; in the data active = activity change below about -50%; inconclusive = mostly about -30% to -49%
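THP-1 cells pretreated 1 hr with compounds (up to 57.5 uM final), then stimulated with LPS (250 ng/mL final) plus ATP (1.25 mM final); secreted IL-1B measured by AlphaLISA after 16 hr, decreased signal indicating inhibition.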
HT1080-NT tox: qHTS for induction of synthetic lethality in tumor cells producing 2HG: qHTS for the HT-1080-NT fibrosarcoma cell line; HT-1080-NT fibrosarcoma viability, CellTiter-Glo ATP luminescence, 48 h; Potency, µM (series often up to 46.1 µM), for inactives: at the highest dose activity, negative = less viability, usual class: cytotoxic; hit rate 1.6% among 360,000;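 note: NT is the 2HG producing partner of a matched IDH1 knockdown line; potency is the fitted concentration of half-maximal effect; 0% = DMSO-treated cells and -100% = media-only wells without cells; nearly all actives have a fitted effect of over 55% in size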
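Toxicity toward the 2HG-producing NT line was scored as %Activity, normalised to DMSO and no-cell wells, from CellTiter-Glo luminescence after 48 hours' treatment.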
DT40 TDP1 CPT: qHTS for Inhibitors of human tyrosyl-DNA phosphodiesterase 1 (TDP1): qHTS in cells in presence of CPT; chicken DT40 Tdp1-/-;hTDP1 cells + 20 nM CPT, ATP luminescence, 48 h; Potency, µM (series often up to 46.2 µM), without a hit: at the top dose activity change, negative = growth inhibition, usual class: inhibitors; hit rate 12% among 420,000; AID 686979, 2013; note: potency is the fitted concentration of half-maximal effect; nearly all actives have a fitted effect of over 55% in size
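Cell growth measured by CellTiter-Glo luminescence after a minimum 48 h, 37 C compound exposure with 20 nM CPT in Tdp1-knockout DT40 cells stably expressing hTDP1, seeded 400/well; qHTS titration format.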
* = called active by the depositor; ? = inconclusive; . = no result shown; [ ] = dose if it differs, or a comment. Unless noted, calls come from the whole dose curve; as a rule, active = well fitted curve in the direction sought with a large enough effect; inconclusive = small, poorly fitted or top-dose-only effect, or another doubt; inactive = no such curve, though single readings can be large; an effect the other way counts as inactive or inconclusive. Unless noted, % is set by controls: 0 for no effect and ±100 for the full control effect.

SMILES | HT1080 IDH1KD tx | TDP1 cell noCPT | IL-1B inflam inh | HT1080-NT tox | DT40 TDP1 CPT
COC(=O)c1sc(-c2ccc(Cl)cc2)cc1NC(=O)/C=C/C(=O)O | ? | 6.51µM* | -95.0* | ? | 5.8µM*
Cc1ccc(C(C)C)c(OCC(=O)Nc2ccc3c(c2)nc(CCNC(=O)c2ccco2)n3C)c1 | . | 10.3µM* | . | . | ?
CCc1nc(OCC(=O)c2ccccc2)c(C#N)c2c1COC(C)(C)C2 | 0.0% | 18.4µM* | -7.5 | 4.7% | ?
O=C(C[n+]1ccccc1)c1cccc([N+](=O)[O-])c1 | . | -2.9% | . | . | -8.0%
COc1ccc(-c2oc3cc(O[C@@H]4OC(CO)C(O)C(O)C4O)c(OC)c(O)c3c(=O)c2OC)cc1O (some centres undefined) | . | 14.6µM* | . | . | ?
Cn1cc(-c2nc3cnc(N4CCNCC4)nc3n(C3CC3)c2=O)c2ccccc21 | . | 5.8µM* | . | . | 13µM*
COc1cccc2c1C(=O)c1c(O)c3c(c(O)c1C2=O)CC(O)(C(C)=O)CC3OC1CC(N(C)C)C(O)C(C)O1 (centres undefined) | 0.731µM* | 0.082µM* | -101.2* | ? | 0.0517µM*
N#CC(C#N)=Cc1c(N2CCN(c3ccccc3)CC2)nc2ccccn2c1=O | 9.9% | -1.5% | -0.9 | 6.3% | -23.3%
Cc1cc(C)n(-c2ccn(Cc3ccc(Cl)cc3Cl)c(=O)n2)n1 | -22.2% | 16.4µM* | -16.6 | -14.6% | 20.6µM*
COc1c2c(c3c(c1OC)c(=O)c1ccccc1n3C)OCO2 | -0.1% | ? | 6.2 | -0.7% | ?
CC(C)(C)NC(=O)Cn1nnc(-c2ccc(OCc3c(F)cccc3Cl)cc2)n1 | -11.3% | ? | ? | ? | ?
COc1ccc(NC(=O)c2oc3ccccc3c2NC(=O)C2CCCO2)cc1OC (centres undefined) | -18.1% | 18.4µM* | -0.1 | -0.9% | ?
Cc1cccc2cc(CN(Cc3ccc(F)cc3)C(=O)N(C)C)c3nnnn3c12 | 1.8% | 20.6µM* | 0.5 | -15.2% | 23.1µM*
C=CC(C)Sc1nc2c(c(=O)n(C)c(=O)n2C)n1Cc1ccccc1Cl (centres undefined) | 11.1% | ? | 24.1 | 5.0% | ?
Cc1ccc(C(=O)NCC(c2cccs2)S(=O)(=O)c2ccccc2)cc1C (centres undefined) | . | 4.11µM* | . | . | 14.6µM*
Nc1cc(=O)[nH]c(=O)n1CCCc1ccccc1 | 6.1% | -3.7% | 4.4 | 5.8% | -5.1%
COC(=O)C(Cc1ccccc1)NC(=O)C(CC(C)C)NC(=O)OC(C)(C)C (centres undefined) | 13.9% | -27.0% | 18.9 | 4.9% | -0.2%
CSc1ccc(CN(C)C(=O)c2cccc(S(=O)(=O)N3CCN(Cc4ccccc4)CC3)c2)cc1 | -18.0% | 13µM* | -71.5* | ? | 16.4µM*
O=C(CCS(=O)(=O)Cc1ccccc1)N1CCN(c2ccc([N+](=O)[O-])cc2)CC1 | -6.3% | ? | -22.3 | 0.0% | ?
COc1ccc(-c2csc(NC(=O)c3ccc(S(=O)(=O)N4CCc5ccccc5C4)cc3)n2)c(OC)c1 | -9.0% | 13µM* | 19.8 | 0.2% | ?
CCC(=O)N1CCN(c2ccc(Cl)cc2NC(=O)c2ccc([N+](=O)[O-])o2)CC1 | ? | ? | 2.8 | ? | 18.4µM*
CN=c1scc(C)n1/N=C/c1ccc(O)cc1O | -19.7% | ? | -3.5 | -14.3% | ?
COc1cccc(C(=O)Nc2ccccc2-c2nc3ccccc3s2)c1 | . | ? | . | . | -3.7%
N#Cc1ccccc1NC(=O)c1ccc2c(Cl)c3c(nc2c1)CCCC3 | 14.7% | ? | . | 7.1% | ?
CC1(C)CC(=O)C=C(OC(=O)c2ccc(Cl)cc2)C1 | 11.8% | -20.2% | 18.1 | 14.7% | 2.6%
SMILES | HT1080 IDH1KD tx | TDP1 cell noCPT | IL-1B inflam inh | HT1080-NT tox | DT40 TDP1 CPT
Cc1cccc(Nc2nc(C)nc3c2oc2ccccc23)c1 | -1.8% | ? | 3.6 | -2.6% | 16.4µM*
COC(=O)c1sc(-c2ccc(C(C)(C)C)cc2)cc1NC(=O)CCC(=O)O | -22.9% | ? | 8.4 | -22.9% | 16.4µM*
O=C1c2cccc3c([N+](=O)[O-])ccc(c23)C(=O)N1c1nccs1 | 2.24µM* | 3.26µM* | -107.1* | 8.91µM* | 3.26µM*
Cc1ccccc1OCC(=O)NC(=S)Nc1ccc(S(=O)(=O)NC2CCCCC2)cc1 | 1.3%[9.24 µM] | 13µM* | -5.2 | ? | ?
Cc1ccc(C(=O)NC2CCC(C)CC2)o1 (centres undefined) | 2.8% | -2.1% | -8.9 | -0.9% | 23.3%
CCC1(C)Cc2c(sc3c2c(=O)n(C)c2nnc(SCc4ccccc4)n32)CO1 (centres undefined) | -3.0% | ? | -2.3 | 3.2% | 18.4µM*
COc1ccc(C)cc1Nc1n[n+](-c2ccccc2)c(-c2cc(OC)c(OC)cc2Br)s1 | -23.6% | 16.4µM* | -11.1 | -28.9% | 23.1µM*
COc1ccc(-c2csc(=NCCO)n2-c2ccccc2)cc1 | -14.0% | 18.4µM* | -74.2* | -23.6% | ?
CCn1c(=O)c([N+](=O)[O-])c(NCCN(C)C)c2ccccc21 | -1.3% | 11.8% | -19.9 | 7.6% | 39.3%
Cn1c(N)c(C(=O)COC(=O)c2cc(C3CC3)nc3ccccc23)c(=O)n(C)c1=O | 1.6% | 18.4µM* | -4.0 | 1.1% | 13µM*
NC(N)=NCCCS(=O)(=O)Nc1ccc(Nc2c3ccccc3nc3cc([N+](=O)[O-])ccc23)cc1 | 16.9% | 16.4µM* | -2.0 | 9.2% | 9.2µM*
COc1ccccc1CNC(=O)Nc1cccs1 | 7.3% | ? | 13.7 | -1.2% | ?
CCOC(=O)C(Cc1ccc(O)cc1)NC(=O)CNC(=O)C1CCCN1C(=O)OC(C)(C)C (centres undefined) | -2.8% | ? | -2.5 | -3.4% | -21.7%
CCOC(=O)[C@H](CS)NCCN[C@@H](CS)C(=O)OCC | . | -7.1% | . | . | 2.4%
CCOc1ccc(Nc2nc(N)nc(CN3CCN(c4ccccc4F)CC3)n2)cc1 | -16.3% | 18.4µM* | -7.6 | -1.3% | -9.8%
Cc1cc(C)c(CN2CCN(C(=O)CC[C@H]3O[C@@H](n4cnc5c(NC(=O)c6ccccc6)ncnc54)[C@H](O)[C@@H]3O)CC2)c(C)c1 | -10.6% | ? | -25.1 | -22.0% | ?
CCOC(=O)Cc1csc(NC(=O)c2ccc(C)o2)n1 | 1.5% | -6.8% | 6.5 | -6.9% | -0.4%
CCCCN(CC)C(=O)Cc1cn(C)c2ccccc12 | -0.2% | ? | 0.9 | 4.5% | ?
CN(C)c1nc2cc3c(cc2cc1CN(CC1CCCO1)C(=O)/C=C/c1cccs1)OCO3 (centres undefined) | . | -6.8% | . | . | 2.7%
COc1ccc(Cl)cc1C(=O)NCc1nnnn1-c1ccccc1 | . | -9.3% | . | . | -5.5%
Cc1ccc(N2CCN(C(=O)c3ccccc3Br)CC2)c(C)c1 | -0.8% | 25.9µM* | -2.0 | -13.2% | ?

Screens as filed in PubChem.
